{"source": "paper PMC7862700", "about": "“An all-to-all approach to the identification of sequence-specific readers for epigenetic DNA modifications on cytosine”", "assay_in_all_cases": "DAPPL (digital affinity profiling via proximity ligation, sequencing); 10 mM Tris-HCl pH 7.5, 50 mM NaCl, 1 mM DTT, 4% glycerol, room temperature, 30 min; GST-TFs on glutathione beads, 16-mer random dsDNA library, 0.1% formaldehyde crosslink after washing; high values mean tight binding", "settings_in_all_cases": "protein: recombinant; tags: N-terminal GST; dsDNA, one strand shown", "key": {"ELK1": {"biological_target": "T1, ELK1 (Homo sapiens, UniProt P19419 1-428)", "T1 sequence": "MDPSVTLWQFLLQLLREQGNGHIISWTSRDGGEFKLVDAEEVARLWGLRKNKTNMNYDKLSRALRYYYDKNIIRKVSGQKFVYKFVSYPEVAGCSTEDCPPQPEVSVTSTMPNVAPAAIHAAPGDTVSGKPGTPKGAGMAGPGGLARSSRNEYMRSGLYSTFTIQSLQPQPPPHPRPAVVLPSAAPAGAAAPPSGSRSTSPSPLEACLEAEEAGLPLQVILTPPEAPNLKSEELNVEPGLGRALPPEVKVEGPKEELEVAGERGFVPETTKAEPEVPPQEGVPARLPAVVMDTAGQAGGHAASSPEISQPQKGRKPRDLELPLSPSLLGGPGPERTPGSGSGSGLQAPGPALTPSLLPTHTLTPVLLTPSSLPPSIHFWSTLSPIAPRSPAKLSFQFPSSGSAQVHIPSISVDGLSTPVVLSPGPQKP", "outline": "(§1)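 A tag-only sample was pooled with DNA-barcoded human transcription factors that had been expressed in yeast as GST fusions and captured on glutathione beads. The pools were incubated for 30 min at room temperature with 200 nmole of a random double-stranded 16-mer DNA library in Tris/NaCl/DTT/glycerol buffer, then washed, crosslinked with 0.1% formaldehyde, proximity-ligated (BsaI/T4 ligase, 1 h, 37 °C), PCR-amplified and sequenced on an Illumina NextSeq500. Binding signal is each hexamer's read frequency for a factor divided by its frequency for the tag-only sample.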"}, "GABPA": {"biological_target": "T2, GABPA (Homo sapiens, UniProt Q06546 1-454)", "T2 sequence": "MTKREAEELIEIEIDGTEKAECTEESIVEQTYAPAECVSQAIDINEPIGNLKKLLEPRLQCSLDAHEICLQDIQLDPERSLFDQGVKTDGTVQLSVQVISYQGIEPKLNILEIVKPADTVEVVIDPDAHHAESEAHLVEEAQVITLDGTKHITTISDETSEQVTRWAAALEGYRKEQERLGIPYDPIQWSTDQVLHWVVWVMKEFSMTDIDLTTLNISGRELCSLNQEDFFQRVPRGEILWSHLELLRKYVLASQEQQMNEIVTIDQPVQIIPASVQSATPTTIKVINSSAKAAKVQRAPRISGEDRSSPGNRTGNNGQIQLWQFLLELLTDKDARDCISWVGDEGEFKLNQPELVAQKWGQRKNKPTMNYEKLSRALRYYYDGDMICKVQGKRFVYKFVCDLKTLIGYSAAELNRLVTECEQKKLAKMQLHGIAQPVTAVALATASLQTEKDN", "outline": "as §1"}, "ERG": {"biological_target": "T3, ERG (Homo sapiens, UniProt P11308 1-479)", "T3 sequence": "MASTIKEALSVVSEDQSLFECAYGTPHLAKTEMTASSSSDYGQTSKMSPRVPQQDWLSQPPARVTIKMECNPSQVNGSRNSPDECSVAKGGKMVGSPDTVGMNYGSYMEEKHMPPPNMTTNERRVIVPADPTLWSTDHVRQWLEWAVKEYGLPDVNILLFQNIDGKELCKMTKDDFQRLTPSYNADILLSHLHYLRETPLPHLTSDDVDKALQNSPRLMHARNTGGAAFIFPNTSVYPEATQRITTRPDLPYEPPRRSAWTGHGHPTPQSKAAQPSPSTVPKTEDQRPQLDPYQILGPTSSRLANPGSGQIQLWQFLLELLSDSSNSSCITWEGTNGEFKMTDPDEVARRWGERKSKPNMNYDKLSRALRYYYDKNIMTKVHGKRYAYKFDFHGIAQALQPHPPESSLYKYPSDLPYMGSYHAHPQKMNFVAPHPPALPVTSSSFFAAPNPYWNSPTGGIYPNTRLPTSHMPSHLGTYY", "outline": "as §1"}, "ELF1": {"biological_target": "ELF1 (Homo sapiens, UniProt P32519 1-619)", "sequence (P32519 whole entry)": "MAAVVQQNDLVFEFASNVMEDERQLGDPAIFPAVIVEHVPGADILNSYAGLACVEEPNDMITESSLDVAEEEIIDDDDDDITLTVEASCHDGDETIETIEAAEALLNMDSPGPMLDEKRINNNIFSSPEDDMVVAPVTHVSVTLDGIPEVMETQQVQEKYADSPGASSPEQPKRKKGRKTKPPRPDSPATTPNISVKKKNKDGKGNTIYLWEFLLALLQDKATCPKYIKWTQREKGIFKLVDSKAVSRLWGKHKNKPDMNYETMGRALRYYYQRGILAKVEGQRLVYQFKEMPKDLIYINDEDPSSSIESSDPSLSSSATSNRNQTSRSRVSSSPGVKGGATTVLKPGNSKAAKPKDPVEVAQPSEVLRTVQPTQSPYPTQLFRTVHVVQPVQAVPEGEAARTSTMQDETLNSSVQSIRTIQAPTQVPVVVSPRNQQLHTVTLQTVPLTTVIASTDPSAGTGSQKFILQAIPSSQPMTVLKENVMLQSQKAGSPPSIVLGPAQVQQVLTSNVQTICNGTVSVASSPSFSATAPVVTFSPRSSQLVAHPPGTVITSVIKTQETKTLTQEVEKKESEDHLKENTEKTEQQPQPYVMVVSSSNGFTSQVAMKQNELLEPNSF", "outline": "as §1"}, "EHF": {"biological_target": "T4, EHF (Homo sapiens, UniProt Q9NZC4 1-300)", "T4 sequence": "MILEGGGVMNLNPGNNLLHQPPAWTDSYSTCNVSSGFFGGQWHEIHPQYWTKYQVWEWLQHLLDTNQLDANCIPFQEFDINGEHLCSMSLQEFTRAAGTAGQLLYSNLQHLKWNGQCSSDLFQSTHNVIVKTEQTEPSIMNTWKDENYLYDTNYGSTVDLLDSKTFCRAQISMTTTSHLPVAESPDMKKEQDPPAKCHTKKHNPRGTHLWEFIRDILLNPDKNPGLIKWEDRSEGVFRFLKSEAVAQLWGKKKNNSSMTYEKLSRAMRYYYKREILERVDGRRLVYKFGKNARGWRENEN", "outline": "as §1"}, "SPIB": {"biological_target": "SPIB (Homo sapiens, UniProt Q01892 1-262)", "sequence (Q01892 whole entry)": "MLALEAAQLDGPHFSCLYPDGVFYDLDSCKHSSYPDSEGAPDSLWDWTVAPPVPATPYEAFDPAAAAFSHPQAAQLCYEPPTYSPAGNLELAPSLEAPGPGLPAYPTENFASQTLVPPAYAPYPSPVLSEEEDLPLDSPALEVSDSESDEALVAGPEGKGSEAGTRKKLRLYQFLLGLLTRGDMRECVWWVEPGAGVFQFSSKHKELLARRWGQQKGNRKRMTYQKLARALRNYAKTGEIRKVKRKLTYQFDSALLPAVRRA", "outline": "as §1"}, "FEV": {"biological_target": "T5, FEV (Homo sapiens, UniProt Q99581 1-238)", "T5 sequence": "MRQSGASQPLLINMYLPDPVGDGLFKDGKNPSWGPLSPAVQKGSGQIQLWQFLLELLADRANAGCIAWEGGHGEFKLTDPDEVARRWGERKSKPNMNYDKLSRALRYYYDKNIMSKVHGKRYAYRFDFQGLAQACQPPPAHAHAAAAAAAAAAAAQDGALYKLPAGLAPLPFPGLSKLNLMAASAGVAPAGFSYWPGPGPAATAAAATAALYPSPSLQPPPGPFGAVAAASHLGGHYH", "outline": "as §1"}, "ETV5": {"biological_target": "ETV5 (Homo sapiens, UniProt P41161 1-510)", "sequence (P41161 whole entry)": "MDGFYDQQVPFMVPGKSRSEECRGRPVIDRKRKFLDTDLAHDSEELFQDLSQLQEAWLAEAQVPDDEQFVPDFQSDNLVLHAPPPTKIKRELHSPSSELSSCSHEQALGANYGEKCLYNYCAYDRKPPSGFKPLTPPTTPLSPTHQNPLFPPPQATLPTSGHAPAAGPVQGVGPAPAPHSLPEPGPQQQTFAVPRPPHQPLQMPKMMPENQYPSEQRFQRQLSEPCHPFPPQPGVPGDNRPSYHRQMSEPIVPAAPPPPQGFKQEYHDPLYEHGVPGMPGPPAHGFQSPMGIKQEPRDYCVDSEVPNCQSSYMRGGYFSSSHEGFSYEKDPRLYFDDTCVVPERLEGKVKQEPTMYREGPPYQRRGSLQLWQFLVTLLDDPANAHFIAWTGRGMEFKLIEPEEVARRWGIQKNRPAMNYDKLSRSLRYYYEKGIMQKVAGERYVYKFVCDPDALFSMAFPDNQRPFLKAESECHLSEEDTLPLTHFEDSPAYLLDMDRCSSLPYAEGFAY", "outline": "as §1"}, "ELF4": {"biological_target": "ELF4 (Homo sapiens, UniProt Q99607 1-663)", "sequence (Q99607 whole entry)": "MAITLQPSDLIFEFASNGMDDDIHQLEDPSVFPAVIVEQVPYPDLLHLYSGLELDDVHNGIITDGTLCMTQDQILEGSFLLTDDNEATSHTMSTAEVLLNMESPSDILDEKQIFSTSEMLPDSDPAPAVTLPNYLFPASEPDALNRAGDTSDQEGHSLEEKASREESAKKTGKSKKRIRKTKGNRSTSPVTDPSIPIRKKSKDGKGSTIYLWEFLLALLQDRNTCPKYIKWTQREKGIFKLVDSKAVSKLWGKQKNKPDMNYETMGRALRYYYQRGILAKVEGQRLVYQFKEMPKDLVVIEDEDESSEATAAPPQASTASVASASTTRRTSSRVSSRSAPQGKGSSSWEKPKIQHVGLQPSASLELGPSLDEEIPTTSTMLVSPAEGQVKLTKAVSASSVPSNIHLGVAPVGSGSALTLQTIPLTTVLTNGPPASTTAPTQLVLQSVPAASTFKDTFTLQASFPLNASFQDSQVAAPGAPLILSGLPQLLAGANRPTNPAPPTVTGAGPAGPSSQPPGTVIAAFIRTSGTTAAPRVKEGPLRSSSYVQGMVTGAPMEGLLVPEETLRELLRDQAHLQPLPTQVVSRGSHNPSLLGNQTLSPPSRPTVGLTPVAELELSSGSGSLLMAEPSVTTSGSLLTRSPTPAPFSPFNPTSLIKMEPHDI", "outline": "as §1"}, "ELK4": {"biological_target": "T6, ELK4 (Homo sapiens, UniProt P28324-2 1-405)", "T6 sequence": "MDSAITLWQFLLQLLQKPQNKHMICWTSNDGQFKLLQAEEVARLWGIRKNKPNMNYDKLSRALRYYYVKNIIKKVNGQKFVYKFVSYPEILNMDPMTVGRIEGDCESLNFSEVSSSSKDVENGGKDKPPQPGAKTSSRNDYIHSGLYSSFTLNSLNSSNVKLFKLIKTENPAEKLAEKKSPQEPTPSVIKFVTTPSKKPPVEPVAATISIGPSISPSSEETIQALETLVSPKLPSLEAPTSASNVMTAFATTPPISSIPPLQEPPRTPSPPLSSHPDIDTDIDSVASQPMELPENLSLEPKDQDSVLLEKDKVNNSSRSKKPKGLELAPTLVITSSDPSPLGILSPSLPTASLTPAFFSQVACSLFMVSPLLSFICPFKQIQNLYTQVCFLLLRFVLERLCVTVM", "outline": "as §1"}}}
{"sequence": "CAAACA", "values": [{"measurement": "binding signal", "setting": "ELK1", "value": "1.15 fold enrichment (6-mer frequency, TF over GST control)"}, {"measurement": "binding signal", "setting": "GABPA", "value": "1.18 fold enrichment (6-mer frequency, TF over GST control)"}, {"measurement": "binding signal", "setting": "ERG", "value": "1.18 fold enrichment (6-mer frequency, TF over GST control)"}, {"measurement": "binding signal", "setting": "ELF1", "value": "1.08 fold enrichment (6-mer frequency, TF over GST control)"}, {"measurement": "binding signal", "setting": "EHF", "value": "1.09 fold enrichment (6-mer frequency, TF over GST control)"}, {"measurement": "binding signal", "setting": "SPIB", "value": "1.13 fold enrichment (6-mer frequency, TF over GST control)"}, {"measurement": "binding signal", "setting": "FEV", "value": "1.1 fold enrichment (6-mer frequency, TF over GST control)"}, {"measurement": "binding signal", "setting": "ETV5", "value": "1.13 fold enrichment (6-mer frequency, TF over GST control)"}, {"measurement": "binding signal", "setting": "ELF4", "value": "1.14 fold enrichment (6-mer frequency, TF over GST control)"}, {"measurement": "binding signal", "setting": "ELK4", "value": "1.13 fold enrichment (6-mer frequency, TF over GST control)"}]}
